The supplement of paper PMC6555819

Columns and labels:
Test in all cases: PBM binding z-score (relative to random genomic background probes); higher = stronger binding; sequences stand for … in GC…GCGATTGACAGCGTAGAATGAAGG
[1] = system: RARb homodimer (NR concentration 270 nM)
Method in brief: (§1)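 Antibodies against each partner of ligand-free nuclear receptor dimers (one per run) detected binding on custom Agilent 4×180K protein-binding microarrays after 1 h incubation. The double-stranded probes had 34-nt variable regions carrying direct-repeat seeds, single-nucleotide variants, half-site ablations and random human genomic background sequences. Binding z-scores, from regression-normalized fluorescence, use the random background probes as reference.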

[2] = system: RARg:RXRa (NR concentration 270 nM, RXRa partner concentration 90 nM)
Method in brief: as §1

[3] = system: RARg homodimer (NR concentration 270 nM)
Method in brief: as §1

[4] = system: RXRa DBDmut IVT, anti-RXR (DBD mutation: RXRa K156A/R161A, NR concentration 90 nM)
Method in brief: as §1

[5] = system: RXRa homodimer (NR concentration 180 nM)
Method in brief: as §1

[6] = system: THRa:RXRa (NR concentration 90 nM, RXRa partner concentration 90 nM)
Method in brief: as §1

[7] = system: THRa homodimer (NR concentration 90 nM)
Method in brief: as §1

[8] = system: VDR homodimer (NR concentration 270 nM)
Method in brief: as §1

Row | Sequence | PBM binding z-score [1] | PBM binding z-score [2] | PBM binding z-score [3] | PBM binding z-score [4] | PBM binding z-score [5] | PBM binding z-score [6] | PBM binding z-score [7] | PBM binding z-score [8]
1 | AATACAGGGTCATCGTAGGCCAGCGTACGCACAG | 3.68 | 5.61 | 4.89 | 2.94 | 6.47 | 4.79 | 1.37 | 3.03
2 | TAGCCTAGGTCATTGGGCCAGTATGGTACGCATC | 2.8 | 3.75 | 3.81 | 1.46 | 2.73 | 2.81 | 0.583 | 0.715
3 | CGAACTAGGTCAGAAGAGGACAGTGAAGGATGAT | 2.53 | 2.68 | 3.66 | 0.392 | 1.03 | 4.34 | 0.406 | 0.275
4 | TCTAGTTGGTCACGTAGGTCACACACGACGGGTA | 3.66 | 3.36 | 3.67 | 1.06 | 2.91 | 2.39 | 1.04 | 1.22
5 | ATCTAAAGGTCGAGGTGAGTATAGAGAAAGGGAA | 3.3 | 4.54 | 4.69 | 1.33 | 4.82 | 3.09 | 1.31 | 0.632
6 | TCTCGGAGGACACGAGGGTCAGAGCTTTCCAGAG | 2.81 | 2.58 | 2.96 | 0.569 | 1.33 | 2.48 | 0.409 | 0.685
7 | ACTAACAGGCCAAGTTTGGGTCACTCAAACAAAG | 2.55 | 2.88 | 2.24 | 0.278 | 0.882 | 2.73 | 1.26 | 0.351
8 | CAAACTAGGTCACCGGAAGGTCCAAGTCCGCATG | 3.77 | 5.27 | 5.86 | 1.82 | 3.81 | 3.59 | 2.3 | 1.68
9 | CCTACTGGGCCACGAAATGTCATTGATTCAGTGA | 0.607 | 0.2 | 0.479 | -0.374 | -0.0138 | 0.211 | -0.319 | -0.54
10 | TCCCGGAGGACACGAAAGGTCAGAGCTCGACATC | 4.78 | 4.89 | 5.23 | 0.811 | 3.89 | 3.88 | 1.31 | 0.948
11 | ATCTCTAGGTAAAGATAGTTCAGTGCATGCAAAT | 1.11 | 0.406 | 0.733 | -0.0342 | 0.191 | 0.926 | 0.229 | 1.15
12 | ACCGAAAGGTCGAAGGTGAGTATACCCACCCGAA | 2.51 | 4.53 | 4.2 | 1.35 | 5.27 | 2.11 | -0.114 | 0.383
13 | GATACAGGGTCAGCTAGAGGCCAGAGTCTGGAAA | 3.39 | 6.56 | 5.07 | 1.7 | 4.07 | 2.9 | 0.144 | 0.522
14 | TCACATAGGTAAAGGTGAAAGTCGAACGATATGA | 1.65 | 1.65 | 1.26 | 1.26 | 2.34 | 1.44 | -0.0581 | -0.223
15 | ATCTCTAGGTAAGAGTTCAGTGAATCCCGAGGAT | 1.91 | 1.21 | 1.51 | 1.71 | 1.16 | 0.872 | 0.129 | 3.85
16 | CTTCAAAGTTCAACTAAGGTAACGTAAAGCACGC | 4.33 | 5.92 | 6.84 | 4.36 | 5.26 | 5.38 | 2.06 | 3.94
17 | ACAGACAGGTGAGTGAAGGTAACTCAACTGGACG | 0.036 | 0.211 | 0.661 | -0.368 | 0.324 | 1.75 | -0.422 | -0.644
18 | TTACCAAGGTGAAGGTCGATGATCCCTCTGTAGA | 1.64 | 1.22 | 1.39 | -0.217 | 1.4 | 2.05 | 0.572 | 0.0587
19 | CGTCCAAGGTCATAGTAGGTCAGTGAAGACAGAT | 4.63 | 6.11 | 6.44 | 4.14 | 6.11 | 4.94 | 2.97 | 3.93
20 | CCGACTGGGGCAAGGTAACCATAACGCACAGCCA | 0.426 | 0.417 | 0.527 | -0.495 | 0.481 | 0.522 | 0.219 | -0.0983
21 | GCTAGTTAGTCAGTAAAAGGTCACACACCGGTCG | 5.02 | 4.93 | 4.43 | 0.44 | 5.22 | 3.49 | 1.36 | 1.62
22 | GCTTGTAGATCAAGGTTATGAAAGACTAAGCTAA | 0.411 | 0.306 | 0.25 | -0.2 | 0.623 | 1.36 | -0.196 | -0.036
23 | CGTCCAAGGTCAGCAGGTCAGTGAAAGCGACGTG | 5.12 | 6.35 | 6.64 | 2.54 | 4.82 | 4 | 2.28 | 1.77
24 | ACTAGTTGGTCAGCTGAGGACACACACAATTCGG | 1.64 | 1.18 | 1.82 | 0.558 | 0.282 | 4.7 | 4.2 | 0.259
25 | CGAACTAGGTCATTCACAGGACAGTGAATAGTAA | 2.81 | 4.97 | 4.43 | 2.48 | 2.55 | 2.91 | 0.979 | 1.29
26 | CGTCCTAGGTCAGCAGGTCAGTGAAAGCGACGTG | 4.37 | 4.95 | 5.41 | 0.595 | 3.21 | 2.88 | 1.1 | 0.285
27 | CGTCCAAGGTCATAGGAGGTAAGTGAAGACAGAT | 3.21 | 5.58 | 5.93 | 3.37 | 5.29 | 4.6 | 2.43 | 2.6
28 | CGTTCAAGGTCAGAGAGGTCAGTGAATGCCGAGT | 5.35 | 6.32 | 7.17 | 3.83 | 5.61 | 4.37 | 3.21 | 5.8
29 | CGTCCAAGGTCAGAGAGGTCAGTGAATGCCGAGT | 5.19 | 6.25 | 6.97 | 3.52 | 5.73 | 4.19 | 2.86 | 5.68
